ERa SRC1 inh – blocks coactivator binding to human estrogen receptor alpha | AID 629 | inhibition, % at 25.6 µM | 86,000 compounds, 1.7% hits | TR-FRET ER-alpha LBD / SRC-1 peptide, estradiol-bound | P03372; in the data active means inhibition above about 50%;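 further: 0% = receptor plus peptide control and 100% = peptide only without receptor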
Target sequence (P03372 whole entry, looked up, the tested form may be a part): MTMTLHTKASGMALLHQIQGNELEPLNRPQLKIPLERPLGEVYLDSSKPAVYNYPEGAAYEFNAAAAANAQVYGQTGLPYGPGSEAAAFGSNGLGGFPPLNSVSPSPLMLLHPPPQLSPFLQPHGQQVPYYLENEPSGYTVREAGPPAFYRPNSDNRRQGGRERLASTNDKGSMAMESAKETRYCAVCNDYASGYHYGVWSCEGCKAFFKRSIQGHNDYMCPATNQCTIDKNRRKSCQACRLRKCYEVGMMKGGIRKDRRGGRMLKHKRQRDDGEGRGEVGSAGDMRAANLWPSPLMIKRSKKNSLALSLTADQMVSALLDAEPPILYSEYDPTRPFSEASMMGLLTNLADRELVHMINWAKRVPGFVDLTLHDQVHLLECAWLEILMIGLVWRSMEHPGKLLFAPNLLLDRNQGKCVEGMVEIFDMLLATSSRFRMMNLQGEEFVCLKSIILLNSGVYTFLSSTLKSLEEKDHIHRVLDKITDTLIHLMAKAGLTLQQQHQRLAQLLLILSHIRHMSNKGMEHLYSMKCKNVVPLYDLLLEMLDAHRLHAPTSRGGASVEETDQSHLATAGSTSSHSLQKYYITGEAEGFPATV
ERa SRC1 pot – ER-alpha (human) coactivator binding potentiation. P03372. TR-FRET ERalpha-LBD/SRC-Cy5 coactivator binding, 2 h; 100 = basal binding, no effect. coactivator binding (% of control), % at 25.6 µM. 86,000 compounds, 1.3% hits; in the data active means activity above about 200%;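 further: binding measured in presence of low estradiol as agonist stimulus; 0% = peptide alone without receptor and 100% = receptor with peptide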
ERb SRC1 inh – ER-beta (human) coactivator binding inhibition; TR-FRET ER-beta LBD / SRC1-Cy5 peptide binding; receptor agonist-loaded with 1 µM estradiol; inhibition, % at 25.6 µM; 86,000 compounds, 1.3% hits; AID 633;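 active means compounds whose percent inhibition of the receptor-coactivator binding signal exceeds about 50% in the single-dose screen, limit read from the data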;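 further: 0% = receptor plus peptide wells without compound and 100% = peptide-only wells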
PLK1 kinase inh – PLK1 (human) kinase inhibition. recombinant PLK1 kinase, TR-FRET peptide phosphorylation. 97,000 compounds, 0.53% hits. inhibition, % at 10 µM;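 active means inhibition of 50% or more in the single-concentration screen; inactive means inhibition below 50%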;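 further: 0% = DMSO max control and 100% = H-89 dihydrochloride min control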
Smad3 FoxH1 inh – inhibitors of human Smad3 transcription factor binding; 88,000 compounds, 0.29% hits; TR-FRET Smad3/Dy647-FoxH1 peptide binding, europium anti-His; P84022; inhibition, % at 25 µM;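 active means compounds that reduce the energy-transfer binding signal between the protein and its labelled peptide by more than half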;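 further: 0% = Smad3 plus labelled peptide maximal FRET and 100% = peptide-only background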
PLK1 PBD inh – Plk1 (human) PBD binding inhibition; Plk1 PBD phosphopeptide binding, fluorescence polarization; inhibition, %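 (tested at about 20 µM)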; 97,000 compounds, 0.13% hits; in the data active means inhibition above about 34%, passing the limit was not always enough
* hit, by the source's call; x = no result given; [ ] = remark or other dose. Rows were chosen to be rich in hits. Some 3.3% of all compounds tested hit in one or more screens of this group.

SMILES	ERa SRC1 inh	ERa SRC1 pot	ERb SRC1 inh	PLK1 kinase inh	Smad3 FoxH1 inh	PLK1 PBD inh
COC(=O)c1ccc(-c2ccco2)n1Cc1ccccc1Cl	1	75	9	7	8	2
COc1ccc(OC)c(-n2c(SCC(=O)Nc3cc(C)on3)nnc2-c2c[nH]c3ccccc23)c1	15	60	4	68*	16	-5
O=C(CCSCCc1ccccn1)Nc1ccc(Cl)cn1	2	109	-8	-13	54*[fluorescence artefact?]	-15
Cc1ccc2nc(-c3ccc(NC(=O)c4ccco4)cc3)[nH]c2c1	59*[fluorescence artefact?]	176	36	-4	-9	-20
C[C@@H](C[C@H](N)C(=O)O)C(=O)O	x	x	x	x	-6	x
COc1cc(C2c3c(oc4ccc(Cl)cc4c3=O)C(=O)N2Cc2ccco2)cc(OC)c1OC (stereo not given)	56*	23	44	x	6	x
CCCCC(CC)CNC(=O)c1ccc2c(c1)OCO2 (stereo not given)	16	112	-1	3	3	-23
C=C(C)CSc1nc2c(cc1C#N)CCC2	4	125	99*[fluorescence artefact?]	-4	19	-7
CCOc1ccc(Cn2nnc(C(=O)NCc3ccc(OC)cc3)c2N)cc1	2	228*	7	1	11	-6
O=C1c2ccsc2SCCN1Cc1ccc(Cl)cc1	16	76	56*[fluorescence artefact?]	-4	-18	-27
Clc1ccc(CN2CCCN(Cc3ccc(Cl)cc3)C2c2cc3ccccc3c3ccccc23)cc1	x	x	x	x	6	x
O=c1[nH]c2cc3c(cc2cc1C(c1nnnn1Cc1ccccc1)N1CCCCCC1)OCCO3 (stereo not given)	31	246*[fluorescence artefact?]	44	0	16	9
CCCCCCn1c(SCC(=O)Nc2cc(C)on2)nc2ccccc2c1=O	10	138	15	-35	13	-13
CC(C)C(=O)Cc1ccc2ccccc2n1	x	x	x	x	7	x
CCOC(=O)C1CCN(CC(O)COc2ccc(C(C)=O)cc2)CC1 (stereo not given)	-6	113	-2	65*	-12	1
O=C(Nc1ccccc1C(=O)OCc1nnc(-c2ccccc2)o1)c1ccco1	2	120	5	-2	6	-10
NS(=O)(=O)C1=C(Cl)CC2=NC(CCC(=O)O)=NS(=O)(O)=C2C1	x	x	x	x	16	x
CCCC1=C(C(=O)OCC)C(c2cc(Cl)cc(OC)c2OCC(=O)OCC)NC(=O)N1 (stereo not given)	25	106	-6	-10	6	8
COC(=O)/C(=C\Nc1ccc(Cl)cc1Cl)NC(=O)c1ccc(Cl)cc1Cl	74*[fluorescence artefact?]	52	46	-5	-2	-14
O=C(CCS(=O)(=O)c1ccc(Cl)cc1)OCC(=O)N1CCCCC1	2	120	4	x	0	x
O=C(Cn1c(S(=O)(=O)Cc2ccccc2)nc2ccccc21)N1CCCCC1	-2	126	6	-9	0	2
NC(=O)COC(=O)CCCc1c[nH]c2ccccc12	3	111	6	-14	-14	-5
CSc1nc2sc3c(c2c2nnnn12)CC(C)(C)OC3	2	121	-1	-8	-2	13
COc1cccc(-n2nnc3c(=O)n(Cc4cccc(F)c4)cnc32)c1	19	269*	17	-6	13	-6
Cc1oc(-c2ccc(Cl)cc2)cc1-c1nn2c(-c3ccoc3C)nnc2s1	79*	59	64*[fluorescence artefact?]	-6	-27	8
SMILES	ERa SRC1 inh	ERa SRC1 pot	ERb SRC1 inh	PLK1 kinase inh	Smad3 FoxH1 inh	PLK1 PBD inh
O=S1(=O)[C@H]([C@H]2CC3c4ccccc4C2c2ccccc23)[C@@H](N2CCCCC2)[C@@H]1c1ccccc1	x	x	x	x	3	x
N#Cc1c(N)oc(-c2ccc3c(c2)OCO3)c1-c1ccc2c(c1)OCO2	73*	30	73*	-9	6	-36
O=C(NCCOC(=O)c1ccc(Cl)cc1)c1cccnc1	-4	110	1	12	10	-15
CC(C)(C)C1CCC2(CC1)CCN(CCCN1CCOCC1)CC2	x	x	x	x	3	x
CC(=O)Nc1ccc(C(=O)CSc2nnc3scc(-c4ccccc4)n23)cc1	41	232*[fluorescence artefact?]	17	-3	-368	19
CN(C)S(=O)(=O)c1ccc2c(c1)c(=O)c(C(=O)NCCCN1CCCCCC1)cn2C	62*[fluorescence artefact?]	92	9	1	9	11
CC(C)OC(=O)c1cccc(C(=O)OCc2ccco2)n1	-1	101	4	-3	13	-4
CCOCCCNC(=O)C1CCN(S(=O)(=O)N2CC(C)CC(C)C2)CC1 (stereo not given)	x	x	x	11	x	1
O=C(NC1CCS(=O)(=O)C1)c1c(NC(=O)C2COc3ccccc3O2)sc2c1CCCC2 (stereo not given)	59*	148	32	-17	-85	2
COc1ccc(-c2ccc(-c3noc(-c4ccccc4OC)n3)c(OC)n2)cc1	33	231*	4	-10	-7	-19
